CDC25B-CDK2 inh: human CDC25B-CDK2/CyclinA binding inhibition; hit rate 0.72% among 94,000; z-score (concentration not given with the values); P30305+P24941; HTRF CDC25B-CDK2/CyclinA binding, anti-His/anti-Flag; stronger effect = higher value; AID 1259370; in the data active = z-score above about 3.2
TAR Tat displ: HIV-1 TAR-Tat binding disruption | hit rate 0.6% among 100,000 | HIV-1 TAR RNA, Tat peptide displacement FRET; stronger effect = higher value | z-score (test concentration not listed) | AID 1259389; active = z-score of 3 or more in at least 2 runs
Active calls of the source: *; x = not tested or not shown. Rows were chosen to be rich in hits. Some 0.9% of all compounds tested hit in one or more screens of this group.

SMILES	CDC25B-CDK2 inh	TAR Tat displ
CC(C)Cn1cc(NC(=O)NCCCN(C)c2ccccc2)c2ccccc2c1=O	19*	-0.7
Cc1ccc(-c2ccc(=O)[nH]n2)cc1S(=O)(=O)N(Cc1ccco1)C1CCCC1	-0.71	-0.44
CCC(C(=O)NCCc1cccs1)n1nc(C)c2sc3ccccc3c2c1=O (centres undefined)	-1.1	1.5
Cc1ccc2ncnc(Nc3ccc(C)c(C)c3)c2c1	-1.8	x
COc1cc(OC)cc(C(=O)Nc2nc3c(s2)CCc2ccccc2-3)c1	-2.4	x
Cc1ncc(CCCCN(C)C)c2c1[nH]c1ccccc12	1.1	3.7
Cc1ccccc1-c1noc(-c2nnn(-c3ccc(F)c(Cl)c3)c2C)n1	x	1.4
O=C(O)CNc1cc(N2CCCCC2)c2noc3c2c1C(=O)c1ccccc1-3	4.4*	-6
Cc1ccccc1-c1noc(-c2nnn(-c3ccc(Br)cc3)c2N)n1	x	-0.39
O=C1C(=O)N(CN2CCOCC2)c2ccc(Br)cc21	-1.3	x
COC(=O)c1sc2ccc(N)cc2c1OCC(C)C	3	-2.2
O=c1[nH]c2ccc(S(=O)(=O)NC3CCCCC3)cc2[nH]1	0.15	-0.22
O=C(NCC1CCCO1)c1ccc2c(c1)CCN2S(=O)(=O)c1ccccc1 (centres undefined)	-0.75	0.3
C=CCSc1nc(=O)c2c(n1C)NC(=O)CC2c1cc(Br)ccc1OC (centres undefined)	-2.2	1.3
CCN(CC)C(=O)c1oc2ccccc2c1NC(=O)C(C)(C)C	x	0.42
O=C(NNC(=S)Nc1cc(Cl)ccc1Cl)C(O)(c1ccccc1)c1ccccc1	-1.5	x
O=C(/C=C/c1cccs1)NC(=S)NCc1ccccc1	-2	x
CC1CCC(NC(=O)C2(C)Cn3c(ccc3-c3ccco3)C(=O)N2Cc2cccs2)CC1 (centres undefined)	x	0.47
Cn1c(SCC(=O)Nc2ccc3[nH]c(=O)[nH]c3c2)nnc1-c1ccccc1	-0.17	0.78
Oc1ccccc1CN(Cc1ccccc1)Cc1ccccc1	-0.68	0.39
O=C(O)c1ccc(-c2cc(C(=O)O)c3c(-c4ccccc4)[nH]nc3n2)cc1	x	1.8
N#CC1=C2SCN(c3ccc(F)cc3)CN2C(=O)CC1c1c(F)cccc1Cl (centres undefined)	1.2	-0.67
COc1ccc(CNc2cc(-c3ccccc3)nc3nncn23)cc1	3.9	0.51
O=C(CN1C(=O)COc2ccc(S(=O)(=O)N3CCCCCC3)cc21)N1CCCC1	-0.61	x
O=C(CN1C(=O)c2ccccc2Sc2ncccc21)Nc1ccc2c(c1)OCO2	x	13*
SMILES	CDC25B-CDK2 inh	TAR Tat displ
CSc1ccc(C2CC(=O)N3CN(Cc4ccco4)CSC3=C2C#N)cc1 (centres undefined)	2	0.97
O=C(NCc1ccco1)c1ccc2c(=O)n(C3CCCCC3)c(=S)[nH]c2c1	-2.9	x
O=c1c(O)cccc2c([C@H]3Oc4cc(O)cc(O)c4C[C@H]3O)cc(O)c(O)c12	x	12*
O=C1C[C@@H](c2ccccc2)Oc2cc(O)cc(O)c21	x	1.9
O=C(CSc1nc2c(c(=O)[nH]1)CCCC2)Nc1ccccc1Sc1ccccc1	-2	0.17
Cc1nc2c(C)cccn2c(=O)c1Cc1nnc(SCC(=O)Nc2ccc(C(C)C)cc2)n1C	-0.42	-0.62
COc1ccc(-c2nc3c(c(=O)[nH]2)Cc2cc(Br)cc(OC)c2O3)cc1OC	-0.88	13*
COc1ccc(NC(=O)c2sc(=S)n3c2[nH]c(=O)c2sccc23)cc1OC	x	9.2*
CC1CCCC(NC(=O)C(=O)Nc2ccc3nc4n(c(=O)c3c2)CCCCC4)C1C (centres undefined)	0.8	0.32
CN(C)CCCNc1cc(N2CCN(c3ccc(F)cc3)CC2)c2noc3c2c1C(=O)c1ccccc1-3	7.4*	28*
CCNC(=O)c1cnc2sc(N3CCCC(C)C3)nn2c1=O (centres undefined)	x	0.68
O=S(=O)(c1ccc2[nH]c3c(c2c1)CCCCC3)N1CCCCC1	x	3.4*
Cn1c(SCC(=O)c2ccc3c(c2)OCCCO3)nnc1-c1ccc2ccccc2c1	-1.2	x
Cc1c2c(cc3c1oc(=O)c1ccccc13)CN(Cc1ccco1)CO2	-1.8	-0.57
CC1=C(C#N)c2nc(N)c(C#N)c(C)c2/C1=C/c1ccc(-c2ccc(C(=O)O)c(Cl)c2)o1	5.1*	x
Cc1ccc(S(=O)(=O)Nc2c(-n3cnnc3)nn(C)c2C)cc1	-1.7	-0.36
COC(=O)c1c(C)sc(-c2c(-c3ccc(Cl)cc3)[nH]c3c2c(=O)n(C)c(=O)n3C)c1O	-0.53	-0.07
O=C(O)c1cc(-c2ccco2)nc2ccc(Br)cc12	x	6.4*
O=C(COc1ccc(Br)cc1)Nc1ccc(-n2cnnn2)cc1	-0.52	2.1
Cc1cc(C)n2c(SCc3ccc(Br)cc3)nnc2n1	-1.4	0.81
CC(C)CCN1CSC2=C(C#N)C(c3ccc(F)cc3)CC(=O)N2C1 (centres undefined)	5*	-0.59
Cc1cc(Nc2ccc(N3CCN(C)CC3)cc2)nc(C)n1	11*	-1.6
CC(N)=NCCCC[C@@H](N)C(=O)O	0.56	x
O=c1c2c3c(sc2nnn1CCCOc1ccccc1)CCCC3	1	1.5
O=C(O)c1cc(N(Cc2ccccc2O)Cc2cc(O)ccc2O)ccc1O	x	34*
SMILES	CDC25B-CDK2 inh	TAR Tat displ
O=C(O)CN1C(=O)/C(=C\c2ccc(-c3cccc4c3C(=O)c3ccccc3C4=O)o2)SC1=S	10*	x
CCOC(=O)Cn1cnc2nn(-c3ccccc3)cc2c1=O	3.6	5.1*
CC1CCCCC1NC(=O)C1(C)Cn2c(cc3occc32)C(=O)N1c1ccc(Cl)cc1 (centres undefined)	x	7.6*
CCCCNc1cc(N2CCN(CCO)CC2)c2noc3c2c1C(=O)c1ccccc1-3	0.83	7.7*
COC(=O)c1c(SCC(=O)Nc2ccc(F)c(F)c2)[nH]c2ccc(Cl)cc2c1=O	x	-0.18
COc1cccc(C2CC(=O)N3CN(c4ccccc4)CSC3=C2C#N)c1OC (centres undefined)	3.5*	1.7
N#CC1=C2SCN(c3ccccc3)CN2C(=O)CC1c1cccs1 (centres undefined)	17*	-0.09
Cc1onc(-c2ccccc2)c1NC(=O)Nc1ccc(C2=NC(C)(C)CO2)cc1	5.6*	x
CCOc1ccc(NS(=O)(=O)c2cc(Br)cnc2N)cc1	-0.2	1.5
Cc1cccc(N2CSC3=C(C#N)C(c4ccc(F)cc4)CC(=O)N3C2)c1 (centres undefined)	4.1*	-1.2
N#Cc1nc(/C=C/c2cccs2)oc1N1CCC(Cc2ccccc2)CC1	0	-1.1
COc1ccc(Nc2nc(N)c3ccccc3n2)cc1	-1.9	0.37
Cc1cc2nc(NC3=NCN(CCN4CCOCC4)CN3)nc(C)c2cc1C	11*	x

Screening results deposited in PubChem BioAssay by Center for Chemical Genomics, University of Michigan.
